# Data from PubChem BioAssay (NCATS).
# Records with an inconclusive call do not appear. Entries that show only a call come without a potency. A number with no mark means an inactive call. Activity calls are given as the source filed them. The call rests on the fitted dose curve; in most records, active means well fitted curve in the direction sought with a large enough effect; inconclusive means small, poorly fitted or top-dose-only effect, or another doubt; inactive means no such curve, though single readings can be large; an effect the other way counts as inactive or inconclusive.
# Legend:
# [1] = target: Rap guanine nucleotide exchange factor 3 (Homo sapiens) (UniProt O95398); assay: Confirmatory qHTS for agonist of cAMP-regulated guanine nucleotide exchange factor 3 (EPAC1) (AID 1645881);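 further: EPAC1 catalysed release of BODIPY-GDP from Rap1B seen as fluorescence loss; nearly all actives have a fitted effect of over 75% in size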
# [2] = target: Rap guanine nucleotide exchange factor 4 (Homo sapiens) (UniProt Q8WZA2); assay: Confirmatory qHTS for antagonist of cAMP-regulated guanine nucleotide exchange factor 4 (EPAC2) (AID 1645885); further: nearly all actives have a fitted effect of over 25% in size
# [3] = target: Rap guanine nucleotide exchange factor 3 (Homo sapiens) (UniProt O95398); assay: Counterscreen qHTS for antagonist of cAMP-regulated guanine nucleotide exchange factor 3 (EPAC1) (AID 1645888);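 further: fluorescence loss as bound BODIPY-GDP is released from Rap1B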
# In short: (§1)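 Rap1B-BODIPY-GDP 250 nM + GDP 50 uM; cpds 7-pt, final 9.74 nM–152 uM (activator mode) or from 7.32 nM upwards (inhibitor mode); RT; FI 480/540 nm at 5 and 30 min, then ± cAMP, reread.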
# [4] = target: Rap guanine nucleotide exchange factor 3 (Homo sapiens) (UniProt O95398); assay: Counterscreen qHTS for agonist of cAMP-regulated guanine nucleotide exchange factor 3 (EPAC1) (AID 1645889); further: nearly all actives have a fitted effect of over 40% in size
# In short: as §1
# Rap guanine nucleotide exchange factor 4 (Homo sapiens), sequence (Q8WZA2 whole entry, looked up): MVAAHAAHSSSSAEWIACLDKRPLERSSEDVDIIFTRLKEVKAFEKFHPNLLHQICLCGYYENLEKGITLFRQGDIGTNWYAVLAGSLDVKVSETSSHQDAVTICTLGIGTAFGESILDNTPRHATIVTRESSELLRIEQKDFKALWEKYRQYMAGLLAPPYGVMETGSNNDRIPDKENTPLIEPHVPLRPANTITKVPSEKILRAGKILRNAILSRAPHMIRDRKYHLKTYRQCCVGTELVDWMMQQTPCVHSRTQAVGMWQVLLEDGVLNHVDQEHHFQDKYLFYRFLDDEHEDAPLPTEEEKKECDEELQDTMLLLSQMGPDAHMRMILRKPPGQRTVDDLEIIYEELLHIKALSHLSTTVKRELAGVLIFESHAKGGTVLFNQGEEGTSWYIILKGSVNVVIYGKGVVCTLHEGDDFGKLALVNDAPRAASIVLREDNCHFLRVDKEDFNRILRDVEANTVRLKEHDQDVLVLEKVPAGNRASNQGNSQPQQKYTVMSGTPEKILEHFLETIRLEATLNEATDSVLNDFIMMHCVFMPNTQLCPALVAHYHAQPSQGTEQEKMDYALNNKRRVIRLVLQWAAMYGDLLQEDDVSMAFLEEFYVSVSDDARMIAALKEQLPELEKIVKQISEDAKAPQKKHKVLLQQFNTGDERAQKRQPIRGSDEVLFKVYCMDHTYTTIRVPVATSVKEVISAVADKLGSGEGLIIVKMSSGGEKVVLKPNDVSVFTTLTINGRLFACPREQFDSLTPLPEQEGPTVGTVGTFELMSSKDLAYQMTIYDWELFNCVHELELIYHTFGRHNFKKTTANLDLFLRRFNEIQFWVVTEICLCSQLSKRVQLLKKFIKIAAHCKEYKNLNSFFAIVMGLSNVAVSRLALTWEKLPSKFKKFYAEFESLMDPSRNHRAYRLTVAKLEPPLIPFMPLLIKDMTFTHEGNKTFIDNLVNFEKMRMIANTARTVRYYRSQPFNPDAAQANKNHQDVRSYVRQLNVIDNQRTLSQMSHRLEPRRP
# Rap guanine nucleotide exchange factor 3 (Homo sapiens), sequence (O95398 whole entry, looked up): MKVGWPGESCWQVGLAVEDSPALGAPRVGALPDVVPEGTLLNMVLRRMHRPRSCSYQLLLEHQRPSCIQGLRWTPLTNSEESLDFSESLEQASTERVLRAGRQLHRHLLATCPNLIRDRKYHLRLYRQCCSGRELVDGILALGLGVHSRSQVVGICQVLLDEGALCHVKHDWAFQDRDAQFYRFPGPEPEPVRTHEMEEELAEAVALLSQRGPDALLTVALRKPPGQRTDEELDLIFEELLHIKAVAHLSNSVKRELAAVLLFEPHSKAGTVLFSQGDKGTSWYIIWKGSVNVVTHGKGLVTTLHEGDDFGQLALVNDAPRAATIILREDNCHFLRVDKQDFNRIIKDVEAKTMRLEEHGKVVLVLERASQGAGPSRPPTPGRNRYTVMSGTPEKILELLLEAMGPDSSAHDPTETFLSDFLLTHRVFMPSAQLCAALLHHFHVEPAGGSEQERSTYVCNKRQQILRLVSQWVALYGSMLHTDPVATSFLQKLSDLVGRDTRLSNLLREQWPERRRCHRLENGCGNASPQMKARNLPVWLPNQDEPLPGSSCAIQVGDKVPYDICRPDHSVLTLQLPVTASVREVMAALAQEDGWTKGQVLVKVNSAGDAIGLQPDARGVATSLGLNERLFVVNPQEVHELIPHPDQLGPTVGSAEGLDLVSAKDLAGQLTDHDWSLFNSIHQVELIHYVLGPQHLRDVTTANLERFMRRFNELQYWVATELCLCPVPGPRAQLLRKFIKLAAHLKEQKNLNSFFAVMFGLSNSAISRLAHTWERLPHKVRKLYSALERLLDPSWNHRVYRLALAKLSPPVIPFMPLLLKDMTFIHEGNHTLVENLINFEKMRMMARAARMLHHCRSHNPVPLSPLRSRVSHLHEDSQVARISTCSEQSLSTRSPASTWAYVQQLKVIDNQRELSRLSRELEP
structure (smiles),measurement,setting,value
COC(=O)c1ccc(OCC2c3cc(OC)c(OC)cc3CCN2C(=O)c2ccc(OC)cc2)cc1 (centres undefined),Potency,[1],inactive
same,Potency,[2],inactive
same,Potency,[3],inactive
CC(=O)Nc1ccc(Nc2nnc(-c3ccc(O)cc3)c3ccccc23)cc1,Potency,[1],inactive
same,Potency,[2],inactive
same,Potency,[3],inactive
COc1ccc2c(c1)Cc1sc(NC(=O)c3ccccc3Br)nc1-2,Potency,[1],inactive
same,outcome,[2],inactive [at 12.7 µM]
same,Potency,[3],inactive
COC(=O)c1ccc2nc(-c3ccc(Cl)cc3)c(Cc3ccsc3)n2c1,Potency,[1],inactive
same,Potency,[3],inactive
same,Potency,[4],inactive
CCC(C(=O)c1ccc2ncccc2c1)c1ccccc1 (centres undefined),Potency,[1],inactive
same,Potency,[3],inactive
same,Potency,[4],inactive
COc1ccc(CN(C(=O)c2ccco2)c2ccc(C)c(C)c2)cc1,Potency,[1],inactive
same,"activity change, negative = inhibition",[3],-23% [at 30.8 µM]
same,activation,[4],12.3% [at 30.8 µM]
COc1ccc(C(=O)Oc2ccc(/C=N/Nc3ccc(Cl)c(C(=O)O)c3)cc2OC)cc1,Potency,[1],inactive
same,Potency,[3],inactive
Cc1ccccc1C1CC(=O)c2ccccc2C1C (centres undefined),Potency,[1],inactive
same,Potency,[3],inactive
same,Potency,[4],inactive
COC(=O)CN(c1nc(C)c(Br)c(OC)n1)S(=O)(=O)c1ccccc1,Potency,[1],inactive
same,Potency,[3],inactive
COC(=O)c1ccc2nc(-c3ccc(C)cc3)c(Cc3ccsc3)n2c1,Potency,[1],inactive
same,"activity change, negative = inhibition",[3],1.91% [at 30.8 µM]
same,activation,[4],9.45% [at 30.8 µM]
CCC(=O)N(CCC(Cc1ccccc1)c1ccco1)Cc1ccco1 (centres undefined),Potency,[1],inactive
same,Potency,[3],inactive
same,Potency,[4],inactive
COc1ccccc1C1CC(=O)Oc2cc(C)c(Cl)c(C)c21 (centres undefined),Potency,[1],inactive
same,"activity change, negative = inhibition",[3],3.69% [at 30.8 µM]
same,activation,[4],15.1% [at 30.8 µM]
Cn1ccc2c(-c3ccc(C(C)(C)C)cc3)cc3c(c21)C1CCC3O1 (centres undefined),Potency,[1],inactive
same,Potency,[3],inactive
same,Potency,[4],inactive
Cc1nc([N+](=O)[O-])c(Br)n1Cc1ccc(Cl)c(Cl)c1,Potency,[1],inactive
same,Potency,[3],inactive
COc1ccc(CN2C(=O)c3cccnc3C2O)cc1 (centres undefined),Potency,[1],inactive
same,Potency,[3],inactive
same,Potency,[4],inactive
CC(=O)Nc1ccc(S(=O)(=O)N2CCN(c3cc(C)ccc3C)CC2)cc1,Potency,[1],inactive
same,Potency,[3],inactive
O=C1N(c2ccc(Cl)cc2)C(c2ccccc2)N2CCCN12 (centres undefined),Potency,[1],inactive
same,Potency,[3],inactive
CCOC(=O)C1=C(c2ccccc2)c2ccccc2OC1C(=O)OCC (centres undefined),Potency,[1],inactive
same,"activity change, negative = inhibition",[3],-22.2% [at 30.8 µM]
same,activation,[4],24.5% [at 30.8 µM]
CCC(=O)N1N=C(c2cccs2)CC1c1ccc(C)cc1 (centres undefined),Potency,[1],inactive
same,Potency,[3],inactive
same,Potency,[4],inactive
Cc1ccc2nc(-c3ccccc3)c(Cc3cccc(Cl)c3)n2c1,Potency,[1],inactive
same,Potency,[3],inactive
CCc1nnc(NS(=O)(=O)c2ccc(NC(=O)C(c3ccccc3)c3ccccc3)cc2)s1,Potency,[1],inactive
same,Potency,[3],inactive
CN(CC(=O)Nc1cccc(F)c1)C(=O)/C=C/c1cc(Br)ccc1OC(F)F,Potency,[1],inactive
same,Potency,[3],inactive
COC(=O)c1ccc2nc(-c3ccco3)c(Cc3cccc(F)c3)n2c1,Potency,[1],inactive
same,Potency,[3],inactive
same,Potency,[4],inactive
CC(=O)N(CCC(Cc1ccccc1)c1ccco1)Cc1ccco1 (centres undefined),Potency,[1],inactive
same,"activity change, negative = inhibition",[3],-6.33% [at 30.8 µM]
same,activation,[4],32.1% [at 30.8 µM]
O=C(/C=C/c1ccco1)Oc1cc(Br)cc(/C=N/NC(=O)c2ccccc2O)c1,Potency,[1],inactive
same,Potency,[3],inactive
CSc1nc(N)c(C(=O)N(c2ccccc2)c2ccccc2)s1,Potency,[1],inactive
same,"activity change, negative = inhibition",[3],-10.5% [at 30.8 µM]
same,activation,[4],22.8% [at 30.8 µM]
CC(=O)NC(c1cccc(F)c1)c1nc(/C=C/c2ccccc2)cs1 (centres undefined),Potency,[1],inactive
same,Potency,[3],inactive
Cc1ccc(S(=O)(=O)CC(=O)c2cc3cccc(C)c3oc2=O)cc1,Potency,[1],inactive
same,Potency,[3],inactive
same,Potency,[4],inactive
COC(=O)c1ccc2nc(-c3cccc(Cl)c3)c(Cc3ccccc3)n2c1,Potency,[1],inactive
same,"activity change, negative = inhibition",[3],-21.2% [at 30.8 µM]
same,activation,[4],15.5% [at 30.8 µM]
CCC(CC)C(=O)Nc1nc(-c2ccc3c(c2)CCN3C(=O)C2CC2)c(C)s1,Potency,[1],inactive
same,"activity change, negative = inhibition",[3],-24% [at 30.8 µM]
same,activation,[4],26.5% [at 30.8 µM]
CCOC(=O)C1=C(C)N(C)C(C)=C(C(=O)OCC)C1c1ccc(Cl)cc1,Potency,[1],inactive
same,Potency,[3],inactive
same,Potency,[4],inactive
O=C1Nc2ccccc2/C1=N\N=C\c1ccc(O)c(O)c1,Potency,[1],inactive
same,Potency,[3],inactive
S=C(Nc1ccc2nsnc2c1)N1CCCCC1,Potency,[1],inactive
same,Potency,[3],inactive
COc1ccc(C=C(C(C)=O)C(=O)c2ccccc2)cc1,Potency,[1],inactive
same,Potency,[3],inactive
